# In PubChem BioAssay (EPA / NIEHS):
# The source made the active and inactive calls. How the source made its calls: active means hit-call score of the fitted dose curve at least 0.9, where 1 is the maximum; inactive means score below 0.9.
# Biological target: Cellular tumor antigen p53 (Homo sapiens) (UniProt P04637)
# Experiment: ATG_p53_CIS: Attagene CIS-FACTORIAL HepG2 Assay for human p53 Transcription Factor (AID 2282994)
# Details: HepG2 p53 cis-element reporter, Attagene mRNA; actives raise or lower the signal
# Experimental: ATG_CIS is a cell-based, multiplexed-readout assay that uses HepG2, a human liver cell line, with measurements taken at 24 hours after chemical dosing in a 24-well plate.ATG_p53_CIS is one of 52 assay component(s) measured or calculated from the ATG_CIS assay. It is designed to make measurements of mRNA induction, a form of inducible reporter, as detected with fluorescence intensity signals by Reverse transcription polymerase chain reaction (RT-PCR) and Capillary electrophoresis technology.Data from the assay component ATG_p53_CIS was analyzed into 1 assay endpoint. This assay endpoint, ATG_p53_CIS, was analyzed with bidirectional fitting relative to DMSO as the negative control and baseline of activity. Using a type of inducible reporter, measures of mRNA for gain or loss-of-signal activity can be used to understand the reporter gene at the transcription factor-level as they relate to the gene TP53. Furthermore, this assay endpoint can be referred to as a primary readout, because this assay has produced multiple assay endpoints where this one serves a reporter gene function. To generalize the intended target to other relatable targets, this assay endpoint is annotated to the dna binding intended target family, where the subfamily is tumor suppressor.
# Human liver HepG2 cells are transiently transfected with multiple reporter transcription units (MRTUs) in 6-well plates using FuGene 6 reagent (Roche; 3 ml FuGene/1 mg DNA). The MRTU constructs are regulated by a cis-regulating element (promoter). […] A major difference between the CIS and TRANS system is that in CIS activities of endogenous TFs are measured, whereas the TRANS assay evaluates changes in activities of exogenous, chimeric NR-Gal4 proteins. […] At the end of 24 hour incubation, total RNA was isolated using TriZol reagent (Invitrogen). The isolated RNA is then reverse-transcribed using oligo(dT) primer and Mo-MLV reverse transcriptase (Invitrogen) with DNAse I (Ambion) treatment for 30 min. The one-tenth of the produced cDNA was amplified by PCR using Taq DNA polymerase (Invitrogen) and two reporter sequence-specific primers. The PCR products were fluorescently labeled by primer extension with 6-arboxyfluorescein (6-FAM) 5'-labeled reporter sequence-specific primer (2 min at 95 C, 20 s at 68 C and 10 min at 72 C) and these products were digested with 5U of HpaI (New England Biolabs) for 2h at 37 C. The fragments were purified using Qiaquick PCR columns (Qiagen), analyzed on an ABI 3130xL genetic analyzer (Applied Biosystems) with peak positions identified by using a set of X-rhodamine (ROX)-labeled MapMarker1000 molecular weight standards (BioVentures). The raw capillary electrophoresis data was processed using Attagraph software (Attagene).
# Chain of Cellular tumor antigen p53 (Homo sapiens) (P04637 whole entry, looked up): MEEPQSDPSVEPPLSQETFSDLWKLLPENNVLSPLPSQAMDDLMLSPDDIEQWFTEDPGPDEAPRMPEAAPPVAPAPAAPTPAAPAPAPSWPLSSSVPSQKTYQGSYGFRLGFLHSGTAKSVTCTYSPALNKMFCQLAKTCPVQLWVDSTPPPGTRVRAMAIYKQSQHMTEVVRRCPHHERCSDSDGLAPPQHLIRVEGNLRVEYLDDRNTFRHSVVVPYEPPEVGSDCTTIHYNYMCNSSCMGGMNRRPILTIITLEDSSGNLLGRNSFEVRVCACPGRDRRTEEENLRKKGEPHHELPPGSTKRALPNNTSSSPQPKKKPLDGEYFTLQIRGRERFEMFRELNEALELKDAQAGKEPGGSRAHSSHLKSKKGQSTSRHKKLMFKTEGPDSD
Structure (SMILES),outcome,AC50
CC(=O)S[C@H](C(=O)N[C@H]1Cc2ccccc2[C@H]2CCC[C@@H](C(=O)O)N2C1=O)C(C)C,inactive,
CC1(C)C(=O)NC(=O)N1CO,inactive,
COC(=O)[C@H]1[C@H]2C[C@@H]3c4[nH]c5cc(OC)ccc5c4CCN3C[C@H]2C[C@@H](OC(=O)c2cc(OC)c(OC)c(OC)c2)[C@@H]1OC,,22.9 µM (active)
CCCCCCC(CCCCCCCCCCC(=O)OCC(COC(C)=O)OC(C)=O)OC(C)=O (stereo not given),inactive,
CCc1nc(N)nc(N)c1-c1ccc(Cl)cc1,,30.3 µM (active)
Cc1c(C)c2c(c(C)c1O)CCC(C)(COc1ccc(CC3SC(=O)NC3=O)cc1)O2 (stereo not given),inactive,
CCCCc1nc2cccnc2n1Cc1ccc(-c2ccccc2-c2nnn[nH]2)cc1,inactive,
CCCC[C@H]1CN(CC2CCOCC2)C(=O)OC12CCN(C1(C)CCN(C(=O)c3c(C)ncnc3C)CC1)CC2,inactive,
Cc1cc(Cc2ccc(N)c(C)c2)ccc1N,inactive,
CCc1cc(C2=C(C(=O)O)N(c3ccccc3C(F)(F)F)S(=O)(=O)c3ccccc32)cc2c1OCO2,inactive,
CCCCC(CC)COC(=O)CCCCCCCC(=O)OCC(CC)CCCC (stereo not given),inactive,
C=CCc1ccc(OC)c(OC)c1,inactive,
O=[Si]=O,inactive,
C=CCCCCCCCCCCCC,inactive,
CC1=C(C)S(=O)(=O)CCS1(=O)=O,,130 µM (active)
O=C(O)CN(CC(=O)O)CC(=O)O,inactive,
CCCCCCCCCC[N+](C)(C)[O-],inactive,
S=c1[nH]c2ccccc2s1,inactive,
COc1ccc(OC(F)(F)F)cc1CN[C@H]1CCCN[C@H]1c1ccccc1,,2.91 µM (active)
Oc1ccc(O)cc1,inactive,

Structure (SMILES),outcome,AC50
OCC(CO)n1cnc(-c2ccc(F)cc2)c1-c1ccnc(Oc2ccccc2)n1,inactive,
CCOCCOCCO,inactive,
Cc1ccc(C(C)(C)C)c(O)c1,,182 µM (active)
CC(C)(O)c1ccc(CNC(=O)c2cccnc2Oc2ccc(F)cc2)cc1,inactive,
O=C1OC(c2ccc(O)cc2)(c2ccc(O)cc2)c2ccccc21,inactive,
Oc1ccccc1O,inactive,
CC(C)c1cccc(C(C)C)c1NC(=O)NS(=O)(=O)c1cc(C(C)(C)O)co1,inactive,
CCC(C)N(C)C(=O)c1cc2ccccc2c(-c2ccccc2Cl)n1 (stereo not given),,27.3 µM (active)
COC(=O)CCC(=O)OC,inactive,
CN(C)CCCN1c2ccccc2Sc2ccc(Cl)cc21,,6.92 µM (active)
CO[C@@H]1COCC[C@@H]1N[C@@H]1CC[C@@](C(=O)N2CCc3ncc(C(F)(F)F)cc3C2)(C(C)C)C1,inactive,
CS(=O)(=O)c1ccc([C@@H](C[C@H]2CCC(=O)C2)C(=O)Nc2cnccn2)cc1Cl,inactive,
NC(=Nc1ccccc1)Nc1ccccc1,,6.23 µM (active)
CC(C)(C)c1ccccc1,inactive,
COC(=O)CCCC(=O)OC,inactive,
CCCCCCCC(=O)OC,inactive,
CCCCC(CC)CO (stereo not given),inactive,
CN(C)CCCN(C)CCCN(C)C,inactive,
O=C(O)c1[nH]n(-c2ccc(S(=O)(=O)O)cc2)c(=O)c1N=Nc1ccc(S(=O)(=O)O)cc1,inactive,
CCCCC(CC)COP(=O)(OCC(CC)CCCC)OCC(CC)CCCC (stereo not given),inactive,
